{"source": "PubChem BioAssay AID1220", "about": "(Sanford-Burnham Center for Chemical Genomics, 2008)", "note": "The campaign covered roughly 190,000 compounds. About 1,300 (0.68%) were called active. What follows is part of a selection rich in actives, with near analogues and random picks from the rest. A number with no mark means an inactive call. Rule as the data show it: active = inhibition above about 50%; inactive = the rest.", "data": [{"target": "Mannose-6-phosphate isomerase (Homo sapiens) (UniProt P34949)", "sequence (P34949 whole entry, looked up)": "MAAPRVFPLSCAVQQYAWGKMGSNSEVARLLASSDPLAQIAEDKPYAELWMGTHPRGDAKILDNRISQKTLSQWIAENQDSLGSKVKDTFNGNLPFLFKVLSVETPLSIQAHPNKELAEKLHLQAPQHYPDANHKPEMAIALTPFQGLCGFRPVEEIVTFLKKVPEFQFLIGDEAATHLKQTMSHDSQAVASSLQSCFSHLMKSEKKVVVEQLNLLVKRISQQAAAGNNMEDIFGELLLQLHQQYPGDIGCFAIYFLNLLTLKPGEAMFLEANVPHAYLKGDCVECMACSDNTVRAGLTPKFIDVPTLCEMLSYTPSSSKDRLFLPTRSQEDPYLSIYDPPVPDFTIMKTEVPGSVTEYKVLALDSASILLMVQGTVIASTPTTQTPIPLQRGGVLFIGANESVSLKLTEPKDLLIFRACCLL", "test": "MPI inhibition at elevated mannose 6-phosphate – biochemical, fluorescence intensity, high mannose 6-phosphate, primary screen (AID 1220)", "conditions": "recombinant PMI enzyme, coupled fluorescence intensity; at 20 µM; hits give high values", "values": [{"smiles": "CCCCN1C(=O)C(O)=C(C(C)=O)C1c1ccccc1", "note": "(stereo unspecified)", "inhibition": "-7.7%"}, {"smiles": "O=C1c2ccccc2C(=O)N1c1cccc2cccnc12", "inhibition": "-2.2%"}, {"smiles": "O=S(=O)(/N=C(/c1ccccc1)N1CCCCC1)c1ccccc1", "inhibition": "7.7%"}, {"smiles": "COC(=O)c1ccc2c(c1)NC1=C(C(=O)CC(C)(C)C1)C(c1ccncc1)N2", "note": "(stereo unspecified)", "inhibition": "61.3% (active)"}, {"smiles": "Cc1ccnc(N2C3CCC2CC(O)(c2ccccc2)C3)n1", "note": "(stereo unspecified)", "inhibition": "-10.5%"}, {"smiles": "O=c1[nH]c(=O)c2nc3c4ccccc4c4ccccc4c3nc2[nH]1", "inhibition": "11.6%"}, {"smiles": "Cc1cc(N/N=C/c2ccc(O)c(C)c2O)nc(-c2ccccc2O)n1", "inhibition": "33.4%"}, {"smiles": "O=c1[nH]n(-c2ccccc2)c(=O)c2ccccc12", "inhibition": "-0.9%"}, {"smiles": "NNC(=O)COc1cccc2cccnc12", "inhibition": "-9.1%"}, {"smiles": "C/C(CC(=O)Nc1cccc(Cl)c1Cl)=N\\NC(=O)c1ccccc1Br", "inhibition": "50.8% (active)"}, {"smiles": "S=C(Nc1ccccc1Cl)N1CCCC1", "inhibition": "13.6%"}, {"smiles": "CCN1CCN(c2nc(-c3ccncc3)nc3ccccc23)CC1", "inhibition": "6.3%"}, {"smiles": "COc1ccc(C(CNC(=O)CCOc2ccccc2)N(C)C)cc1", "note": "(stereo unspecified)", "inhibition": "-3.8%"}, {"smiles": "CCCCOc1ccc(Cc2c(COCC)[nH]c(=S)[nH]c2=O)cc1", "inhibition": "-4.9%"}, {"smiles": "COc1ccc(-n2c(NC(=O)c3ccc(Br)o3)c(C#N)c3nc4ccccc4nc32)cc1", "inhibition": "66.9% (active)"}, {"smiles": "COc1ccc2nc(NC(=O)c3ccc(-c4cccc([N+](=O)[O-])c4)o3)sc2c1", "inhibition": "-5.7%"}, {"smiles": "CC(=C/c1ccco1)/C=N/NC(=O)c1nnn(-c2nonc2N)c1CN(C)C", "inhibition": "59.6% (active)"}, {"smiles": "O=C(O)CCc1ccc(-c2cccs2)n1CCc1ccccc1", "inhibition": "3.8%"}, {"smiles": "OC(COC1CCCCC1)CN1CCN(c2ccccc2)CC1", "note": "(stereo unspecified)", "inhibition": "10.6%"}, {"smiles": "CCOc1cc(NC(=S)NCCCN2CCOCC2)c(OCC)cc1NC(=O)c1ccccc1", "inhibition": "24.1%"}, {"smiles": "Cc1ccc(/C=C2\\C(=O)Nc3ccccc32)o1", "inhibition": "6.8%"}, {"smiles": "Cc1cc(C)nc(SCc2ccc(C(=O)N/N=C/c3ccccc3C(=O)O)cc2)n1", "inhibition": "-6.2%"}, {"smiles": "CC(=O)C(=Nc1ccccc1Cl)NNc1ccc(Cl)cc1", "inhibition": "-52.8%"}, {"smiles": "COc1ccccc1C(=O)N/N=C/c1cnc2ccccc2n1", "inhibition": "-4.4%"}, {"smiles": "Cc1nn(-c2ccccc2)c(Cl)c1/C=N/NC(=O)c1cccnc1", "inhibition": "-3.1%"}, {"smiles": "CCOc1ccc(Br)cc1S(=O)(=O)Nc1ccccc1N1CCOCC1", "inhibition": "-0.7%"}, {"smiles": "COC(=O)CN1C(=O)S/C(=C/c2ccc(N3CCCCC3)o2)C1=O", "inhibition": "46%"}, {"smiles": "CCOC(=O)C1=C(c2ccccc2)NC(SCC(=O)Nc2cccc(C)c2)=C(C#N)C1c1ccco1", "note": "(stereo unspecified)", "inhibition": "15.6%"}, {"smiles": "CCNc1sc(C(=O)c2cccs2)c(N)c1-c1nc2ccccc2s1", "inhibition": "-5.3%"}, {"smiles": "CCOc1cc(/C=C2\\N=C(SC)SC2=O)cc([N+](=O)[O-])c1OC(C)=O", "inhibition": "35.6%"}, {"smiles": "COc1ccc(NC(=O)NS(=O)(=O)c2ccc(C)cc2)c(OC)c1", "inhibition": "57.2% (active)"}, {"smiles": "Cc1nc(NCC2CC2)c2nnn(Cc3ccccc3)c2n1", "inhibition": "59.2% (active)"}, {"smiles": "Cc1ccc2n(n1)c(=O)c(Cc1ccccc1)c([O-])[n+]2-c1ccccc1", "inhibition": "7.7%"}, {"smiles": "COC(=O)C1=C(C)N(Cc2ccco2)C(=O)/C1=C\\c1ccc(N(C)C)cc1", "inhibition": "19.7%"}, {"smiles": "CCOC(=O)c1c(C)oc2c1c(C(c1ccccc1)N1CCOCC1)c(O)c1ccccc12", "note": "(stereo unspecified)", "inhibition": "30.5%"}, {"smiles": "COC(=O)c1ccc2c(c1)NC(=O)CS2", "inhibition": "-9.2%"}, {"smiles": "COc1ccc(N)c2c1C(=O)c1ccccc1C2=O", "inhibition": "23.8%"}, {"smiles": "O=C1CSc2ccc(C(=O)NCCC3=CCCCC3)cc2N1", "inhibition": "-5.5%"}, {"smiles": "COc1cc(/C=C(\\C#N)C(=O)c2c[nH]c3ccccc23)cc(OC)c1O", "inhibition": "70% (active)"}, {"smiles": "O=C(NC1CCCc2ccccc21)c1ccc2c(c1)OCO2", "note": "(stereo unspecified)", "inhibition": "8.7%"}, {"smiles": "CCC12CN3CC(CC)(CN(C1)C3c1ccccc1Cl)C2O", "note": "(stereo unspecified)", "inhibition": "6.4%"}, {"smiles": "CN(C)C(=O)C1(c2ccccc2)CCN(S(=O)(=O)c2ccccc2)CC1", "inhibition": "14.9%"}, {"smiles": "CCOc1cc(NC(=S)NC)c(OCC)cc1NC(=O)c1ccco1", "inhibition": "49.7%"}, {"smiles": "O=[N+]([O-])c1ccc2c(c1)ncn2-c1ccccc1", "inhibition": "-7.7%"}, {"smiles": "CCc1ccc(Oc2cc(C)nc(N)n2)cc1", "inhibition": "-0.3%"}, {"smiles": "Cc1cccc2cc(-c3nc4c(C)cccn4c3NCc3ccco3)c(=O)[nH]c12", "inhibition": "1.7%"}, {"smiles": "O=C(NCc1ccc(Cl)cc1)c1ccc(-c2ccccc2C(F)(F)F)o1", "inhibition": "2.3%"}, {"smiles": "CCOc1cc(N2CCOCC2)c(OCC)cc1NS(=O)(=O)c1ccc(Cl)s1", "inhibition": "54.3% (active)"}, {"smiles": "CCOC(=O)Cc1csc(SCC(=O)NC2CCCCC2)n1", "inhibition": "-6%"}, {"smiles": "O=S1(=O)N=C(N2CCc3ccccc3C2)c2ccccc21", "inhibition": "-8.5%"}, {"smiles": "C=CCOc1cccc(/C=C2\\C(=O)N(Cc3ccc(C)cc3)C(C)=C2C(=O)OC)c1", "inhibition": "10.8%"}, {"smiles": "NC(=O)C1=C[C@H](c2ccc3c(c2)OCO3)C[C@H](OCc2ccc(CO)cc2)O1", "inhibition": "59.9% (active)"}, {"smiles": "Cc1cc(C)c(S(=O)(=O)n2cnc3ccccc32)c(C)c1", "inhibition": "-6%"}, {"smiles": "CC(C)c1ccc(S(=O)(=O)/N=C2/C=CC(=O)c3ccccc32)cc1", "inhibition": "44.1%"}, {"smiles": "Oc1ccc(-c2csc(-c3c[nH]c4ccccc34)n2)c(O)c1", "inhibition": "-4.2%"}, {"smiles": "O=C(CN(c1ccc(Br)cc1)S(=O)(=O)c1ccc(Cl)c([N+](=O)[O-])c1)NCCc1ccccc1", "inhibition": "-3.9%"}, {"smiles": "CC(C)C[C@H](NC(=O)c1nc[nH]c1C(=O)NC(c1ccccc1)c1ccccc1)C(=O)OCc1ccccc1", "inhibition": "15%"}, {"smiles": "COC(=O)C1=C(C)NC(=O)/C1=C\\c1cc(C)n(-c2ccccc2F)c1C", "inhibition": "-51.3%"}, {"smiles": "COc1ccc(/C=C(\\C#N)c2nc3ccc(C)cc3[nH]2)cc1Oc1ccc(C(F)(F)F)cc1[N+](=O)[O-]", "inhibition": "1.7%"}, {"smiles": "COC(=O)C1=C(C)N(Cc2ccco2)C(=O)/C1=C\\c1ccc([N+](=O)[O-])cc1", "inhibition": "-22%"}, {"smiles": "COc1ccc(C(=O)/C=C(\\C)Nc2ccc3c(c2)OCO3)cc1", "inhibition": "33.7%"}, {"smiles": "COC(=O)C1C(=O)c2c([nH]c(C(=O)OC3CCCC3C)c2C)CC1C", "note": "(stereo unspecified)", "inhibition": "12.3%"}, {"smiles": "Nc1nc(NCc2ccco2)nn1-c1ccccc1", "inhibition": "2%"}, {"smiles": "NC(=O)C1=C[C@H](c2ccc(C(F)(F)F)cc2)C[C@H](OCCCCO)O1", "inhibition": "53.7% (active)"}, {"smiles": "CCN(CC)c1ccc(NC(=S)NC(=O)Cc2ccccc2)cc1", "inhibition": "50.1% (active)"}, {"smiles": "COc1cc(/C=C(\\C#N)c2nc3ccccc3s2)cc([N+](=O)[O-])c1O", "inhibition": "71.2% (active)"}, {"smiles": "CCCN1CCCc2ccccc21", "inhibition": "-58.9%"}, {"smiles": "O=C(c1ccc(Br)o1)N1CCN=C1SCc1cccnc1", "inhibition": "2.2%"}, {"smiles": "Cc1ccc(C)n1-c1ccccc1N1CCCCC1", "inhibition": "-1.9%"}, {"smiles": "CN(C)C(=O)c1ccc2c(c1[N+](=O)[O-])C(=O)c1ccccc1C2=O", "inhibition": "-16.2%"}, {"smiles": "CS(=O)(=O)c1ccccc1-c1nc(-c2cccc(Cl)c2)no1", "inhibition": "9.9%"}, {"smiles": "Cc1ccc(C(=O)NCc2ccco2)cc1S(=O)(=O)Nc1cccc(C)c1C", "inhibition": "0.8%"}, {"smiles": "COc1cc(CN2CCN(Cc3ccc(SC)cc3)CC2)cc(OC)c1O", "inhibition": "62.1% (active)"}, {"smiles": "Cc1ccc2[nH]c(=O)c(-c3nc4cc(C)ccn4c3NCc3ccco3)cc2c1", "inhibition": "53.7% (active)"}, {"smiles": "Cc1cc(Nc2ccccc2)nc(N2CCOCC2)n1", "inhibition": "-4.3%"}, {"smiles": "NCCN=C1NS(=O)(=O)c2ccccc21", "inhibition": "7.4%"}, {"smiles": "CCOc1ccccc1NC(=O)c1ccc2nccnc2c1", "inhibition": "14.2%"}, {"smiles": "O=[N+]([O-])c1ccc(COc2cccc(CNc3ccc(Br)cc3)c2)cc1", "inhibition": "19.9%"}, {"smiles": "COc1ccc(NC(=O)CSc2nc(N)c3cc4c(nc3n2)CCCC4)c(OC)c1", "inhibition": "-6.7%"}, {"smiles": "COc1ccc2nc(SCC(C)=O)c(C#N)cc2c1", "inhibition": "-92.4%"}, {"smiles": "COc1ccc2cc3cc(C(=O)NCCN4CCN(Cc5ccccc5)CC4)oc3nc2c1", "inhibition": "-5.6%"}, {"smiles": "O=c1cc(Nc2ccc3c(c2)OCO3)[nH]c(=O)n1-c1ccc(Br)cc1", "inhibition": "1.9%"}, {"smiles": "Cc1nc(C#N)c(N/N=C/c2cccc(Cl)c2)o1", "inhibition": "12.6%"}, {"smiles": "O=C(Oc1cccc(O)c1)C1CCCCC1", "inhibition": "13%"}, {"smiles": "C/C(CC(=O)Nc1ccccn1)=N\\NC(=O)C(=O)Nc1ccccc1C", "inhibition": "13%"}, {"smiles": "Cc1ccc2cccc(Oc3ccc([N+](=O)[O-])cc3[N+](=O)[O-])c2n1", "inhibition": "23.3%"}, {"smiles": "CC(C)CCNc1nc(N2CCCC2)c2c(c1C#N)CCN(C)C2", "inhibition": "14.4%"}, {"smiles": "CCN(CC)c1ccc(/C=N/N2C(=O)c3ccccc3C2=O)c(O)c1", "inhibition": "-18.7%"}, {"smiles": "COc1cccc(C(=O)C2CCCN(C(=O)c3cccc(C#CC(C)(C)O)c3)C2)c1", "note": "(stereo unspecified)", "inhibition": "13%"}, {"smiles": "c1coc(C2=Nc3cccc4cccc(c34)N2)c1", "inhibition": "63.6% (active)"}, {"smiles": "CN(C)c1ccc(C=Nc2ccc(N(C)C)cc2)cc1", "inhibition": "59.2% (active)"}, {"smiles": "Cc1ccc(OCC(=O)N/N=C\\c2cn(Cc3ccccc3)c3ccccc23)cc1C", "inhibition": "2.4%"}, {"smiles": "CCN(CC)c1ccc(/C=N/N2CCN(Cc3ccc(C)cc3C)CC2)c(O)c1", "inhibition": "39.8%"}, {"smiles": "Cc1ccc(NC(=O)CN2C(=O)NC(C)(CCc3ccccc3)C2=O)cc1", "note": "(stereo unspecified)", "inhibition": "26.7%"}, {"smiles": "C#CCNC(=O)C1=C[C@@H](c2ccccc2)C[C@@H](OCc2ccc(CO)cc2)O1", "inhibition": "28.3%"}, {"smiles": "O=C(NC(=S)Nc1cc(C(F)(F)F)ccc1N1CCOCC1)c1sc2ccccc2c1Cl", "inhibition": "2.7%"}]}]}
